Compound activity from PubChem BioAssay.
ClpP mod: qHTS Assay for Activators of ClpP. Potency, µM (top dose mostly 57.5 µM). purified B. subtilis ClpP, FRET peptide cleavage, 20 min. ATP-dependent Clp protease proteolytic subunit (Bacillus subtilis (strain 168)), P80244. 1.9% of 340,000 active; active = well fitted falling curve with a large enough effect; inconclusive = small, poorly fitted or top-dose-only effect; inactive = no such curve, though single readings can be large or run the other way; also: the source files actives as falling curves though it sought activators and does not explain the sign; nearly all actives have a fitted effect of over 65% in size
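ClpP 10 microg/mL final, pH 8 Tris/KCl buffer with BSA, glycerol, Tween-20; compound pinned in; FRET-FV substrate; RT 20 min; Ex320/Em430; ΔFRET vs ADEP 5.8 microM, DMSO, no enzyme.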
TDP1 block: TDP1 (human) enzyme inhibition; Q9NUW8; recombinant TDP1, AlphaScreen DNA substrate cleavage; Potency, µM (top dose mostly 130 µM), usual class: inhibitors; 0.28% of 350,000 active; AID 485290; also: nearly all actives have a fitted effect of over 40% in size
Target sequence (Q9NUW8 whole entry, looked up): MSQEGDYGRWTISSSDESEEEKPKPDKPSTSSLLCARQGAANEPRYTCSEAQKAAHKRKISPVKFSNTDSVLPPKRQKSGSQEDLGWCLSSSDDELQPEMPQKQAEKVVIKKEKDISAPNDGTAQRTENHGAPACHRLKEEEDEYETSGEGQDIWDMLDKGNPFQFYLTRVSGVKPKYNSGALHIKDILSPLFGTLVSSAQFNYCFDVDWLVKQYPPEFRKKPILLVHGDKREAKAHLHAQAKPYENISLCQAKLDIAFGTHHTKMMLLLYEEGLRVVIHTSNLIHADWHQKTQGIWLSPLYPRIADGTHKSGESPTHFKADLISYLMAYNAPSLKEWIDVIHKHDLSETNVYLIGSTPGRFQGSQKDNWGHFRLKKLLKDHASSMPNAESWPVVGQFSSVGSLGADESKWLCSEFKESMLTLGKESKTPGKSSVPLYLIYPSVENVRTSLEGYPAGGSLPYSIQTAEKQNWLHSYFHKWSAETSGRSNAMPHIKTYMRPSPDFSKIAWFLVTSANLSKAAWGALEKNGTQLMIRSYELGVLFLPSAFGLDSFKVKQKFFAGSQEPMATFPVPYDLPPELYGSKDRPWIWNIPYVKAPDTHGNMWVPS
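Here, a 5' biotin and 3' phosphotyrosine-FITC DNA oligonucleotide reports Tdp1 activity: intact substrate bridges AlphaScreen beads, while cleavage leaves a 3' phosphate and drops signal. All incubations at room temperature.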
DT40 TDP1 no CPT: qHTS for Inhibitors of human tyrosyl-DNA phosphodiesterase 1 (TDP1): qHTS in cells in absence of CPT | AID 686978, 2013 | 15% of 420,000 active | DT40 Tdp1-/- hTDP1 cells, no CPT, ATP luminescence, 48 h | Potency, µM (highest dose often 46.2 µM), hits mostly inhibitors; also: nearly all actives have a fitted effect of over 55% in size
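Readout: luminescence from CellTiter-Glo after 30 min in the dark at RT. Cells: DT40 Tdp1-/- with stable hTDP1, 400/well. Exposure: compounds alone, ≥48 hr, 37 °C.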
TDP1 cell CPT: growth inhibition of DT40 Tdp1-/-;hTDP1 cells with camptothecin (screen for TDP1 inhibitors); chicken DT40 Tdp1-/-;hTDP1 cells + 20 nM CPT, ATP luminescence, 48 h; 12% of 420,000 active; Potency, µM (highest dose often 46.2 µM), usual class: inhibitors; also: nearly all actives have a fitted effect of over 55% in size
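Chicken DT40 Tdp1-/- cells complemented with human TDP1, 400 cells/well, exposed to compounds plus 20 nM camptothecin for at least 48 h at 37 C; viability read as ATP content by CellTiter-Glo luminescence.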
A number is an active result; ! = repeats disagree. Hits are enriched below; roughly 17% of the tested compounds scored in any of these assays. Unless noted, calls follow the shape of the dose curve; as a rule, active = well fitted curve in the direction sought with a large enough effect; inconclusive = small, poorly fitted or top-dose-only effect, or another doubt; inactive = no such curve, though single readings can be large; an effect the other way counts as inactive or inconclusive.

Screening Oc1ccc(C[C@@H]2CNCCN2CC2CCCCC2)cc1 returned ClpP mod inactive, TDP1 block inactive, DT40 TDP1 no CPT 23.1µM and TDP1 cell CPT 16.4µM.
`Cc1ccc(S(=O)(=O)Nc2ccc3[nH]c(=O)sc3c2)cc1C` gave ClpP mod inactive, TDP1 block inactive, DT40 TDP1 no CPT 16µM and TDP1 cell CPT inconclusive.
CCCSc1ccc([C@H]2N[C@@](CC(C)C)(C(=O)OC)[C@H]3C(=O)N(C)C(=O)[C@@H]23)cc1 was read as ClpP mod inactive, TDP1 block inactive, DT40 TDP1 no CPT inconclusive and TDP1 cell CPT inconclusive.
For O=C(CN(C1CCCCC1)S(=O)(=O)c1ccc(Cl)cc1)NCc1cccnc1 the results were ClpP mod inactive, TDP1 block inactive, DT40 TDP1 no CPT 16µM and TDP1 cell CPT inconclusive.
Screening COc1cc(C)ccc1OCCSc1nc2ccc(NC(=O)c3ccco3)cc2s1 returned ClpP mod inconclusive, TDP1 block inactive, DT40 TDP1 no CPT 10.3µM and TDP1 cell CPT 23.1µM.
For COc1ccc(C(=O)C2C(c3ccc(-c4ccccc4[N+](=O)[O-])o3)NC(=O)NC2(O)C(F)(F)F)cc1 (centres undefined) the results were ClpP mod inactive, TDP1 block inactive, DT40 TDP1 no CPT 18.4µM and TDP1 cell CPT 20.6µM.
`COc1ccc(OC)c(C(c2nnnn2Cc2ccccc2)N2CCN(C3CCCCC3)CC2)c1` (centres undefined) gave ClpP mod inactive, TDP1 block inactive, DT40 TDP1 no CPT inconclusive and TDP1 cell CPT 18µM.
`O=c1c2sc3ccccc3c2n(Cc2ccccc2)c(=O)n1Cc1ccccc1` gave ClpP mod inconclusive, TDP1 block inactive, DT40 TDP1 no CPT inactive and TDP1 cell CPT inactive.
Screening CCCCOc1ccc(C(=O)N(Cc2ccc(C(C)C)cc2)C2CCS(=O)(=O)C2)cc1 (centres undefined) returned ClpP mod inactive, TDP1 block inactive, DT40 TDP1 no CPT inconclusive and TDP1 cell CPT inconclusive.
COc1cccc(N2CCN(CC(=O)Nc3ccccc3C(=O)NCc3ccccc3)CC2)c1 was read as ClpP mod inactive, TDP1 block inactive, DT40 TDP1 no CPT 16µM and TDP1 cell CPT inconclusive.
For COc1ccc(N(CC(=O)Nc2cc(C)ccc2C)S(=O)(=O)c2ccccc2[N+](=O)[O-])c(OC)c1 the results were TDP1 block inactive, DT40 TDP1 no CPT 12µM and TDP1 cell CPT inconclusive.
COCCn1c(=O)c(-c2cccc(C#N)c2)nc2cnc(N3CCN(C)CC3)nc21 was read as DT40 TDP1 no CPT inactive and TDP1 cell CPT inactive.
For CCn1c(SCc2nc3scc(-c4ccccc4)c3c(=O)[nH]2)nnc1-c1cccs1 the results were ClpP mod inactive, TDP1 block inactive, DT40 TDP1 no CPT 20.6µM and TDP1 cell CPT 20.6µM.
`O=C(Nc1ccc(C(=O)N2CCCC2)cc1)Nc1ccc(Cl)cc1Cl` gave ClpP mod inactive, TDP1 block inactive, DT40 TDP1 no CPT inactive and TDP1 cell CPT inactive.
For COc1ccc(N2CCN(C(=O)C3(C)CC3(Cl)Cl)CC2)cc1 (centres undefined) the results were ClpP mod inactive, TDP1 block inactive, DT40 TDP1 no CPT inactive and TDP1 cell CPT inactive.
Cc1cccc(N2CCN(C(=O)c3c(C)oc4ncnc(N5CCOCC5)c34)CC2)c1C was read as ClpP mod inactive, TDP1 block inactive, DT40 TDP1 no CPT inactive and TDP1 cell CPT inactive.
For O=S(=O)(c1ccccc1)N(CC1CO1)c1cccc2ccccc12 (centres undefined) the results were TDP1 block inactive, DT40 TDP1 no CPT 23µM and TDP1 cell CPT 21µM.
CC1(C)Cc2cccc(OCC(=O)OCC(=O)Nc3ccc(S(N)(=O)=O)cc3)c2O1 was read as ClpP mod inactive, DT40 TDP1 no CPT inactive and TDP1 cell CPT inactive.
CCO/C=C1\C(=O)N(c2ccccc2)C(=O)c2ccccc21 was read as ClpP mod 31.6µM, TDP1 block inactive, DT40 TDP1 no CPT inactive and TDP1 cell CPT inactive.
